The text below walks through data of PubChem BioAssay (Tox21).

The nature of assay [1]: qHTS assay to identify small molecule agonists of the hypoxia (HIF-1) signaling pathway - cell viability counter screen (AID 1224844; calls by dose curve; further: nearly all actives have a fitted effect of over 50% in size; further: potency means the concentration at half of the fitted maximal effect). An outline of the steps: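 Luminescent ATP content (CellTiter-Glo, 30 min, room temperature) served as the viability measure in HRE-bla ME-180 cells exposed to compounds for 17 hrs in low-serum medium (0.5% dialyzed FBS).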
On the technique in general: Quantitative high-throughput screening tests each substance at several concentrations.

Assay [2] is described as follows: qHTS assay to identify small molecule agonists of the hypoxia (HIF-1) signaling pathway (AID 1224846; active means well fitted activation curve with a large enough effect in the signal ratio in the repeat runs, not every such curve was filed as active; the % refers to the signal ratio). In short, it runs like this:
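Measured by blue/green FRET after loading CCF4-AM: beta-lactamase expressed from a hypoxia response element in ME-180 cells. Test agents were delivered in DMSO and left 17 hrs; cells had been plated 5 hrs earlier in low-serum (0.5% dialyzed FBS) medium.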

Assay [3] is described as follows: qHTS assay to identify small molecule agonists of H2AX - cell viability counter screen (AID 1224847; calls by dose curve;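 further: wild-type CHO-K1 cells; top concentration of the series differs between compounds; nearly all actives have a fitted effect of over 30% in size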). In short, it runs like this: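 CHO-K1 wt, 1000 cells/well, o/n 37C; cpds 15 conc, 3 h 37C, 0.76% DMSO; CellTiter-Glo, 30 min RT, luminescence.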
The nature of assay [4]: qHTS assay to identify small molecule antagonists of the estrogen related receptor (ERR) signaling pathway from Tox21 library (AID 1224848). Further: nearly all actives have a fitted effect of over 50% in size. Further: potency means the concentration at half of the fitted maximal effect. In short, it runs like this:
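Antagonist-mode screen of the Tox21 10K library in an NTP-provided ERR reporter cell line; 18 h compound exposure at 37 C, luminescence measured with ONE-Glo.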

Assay [5] in a line: qHTS assay to identify small molecule agonists of the estrogen related receptor (ERR) signaling pathway from Tox21 library (AID 1224849; calls by dose curve; further: nearly all actives have a fitted effect of over 15% in size). Particulars: ERR reporter cell line, ONE-Glo luciferase, 18 h; at 92.4 µM (top of the series) unless noted. An outline of the steps: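 We plated ERR reporter cells, waited 6 h, added compounds in DMSO by pin tool and incubated them 18 h at 37 C. ONE-Glo was then added and luminescence read after 30 min.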

Assay [6] is described as follows: A CellTox Green Cytotoxicity Assay to monitor cytotoxicity in HEK293 cells - 0 hour (AID 1224869). Further: nearly all actives have a fitted effect of over 50% in size. In short, it runs like this:
(§1)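 Each value comes from one timepoint of a single continuous run in which HEK293 cells with CellTox Green were exposed to compound for up to 40 h at 37 C, dye fluorescence rising with cell death.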

The nature of assay [7]: qHTS RealTime-Glo MT Cell Viability Assay in HepG2 cells - 40 hour (AID 1224870). Further: nearly all actives have a fitted effect of over 50% in size. In short, it runs like this: (§2)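 Real-time viability: cells seeded at 600 per well together with NanoLuc and cell-permeant prosubstrate, compounds added after 5 h incubation. Luminescence tracked at 0, 8, 16, 24, 32 and 40 h of exposure.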
Assay [8] can be described thus: A CellTox Green Cytotoxicity Assay to monitor cytotoxicity in HEK293 cells - 40 hour (AID 1224871). Further: nearly all actives have a fitted effect of over 45% in size. Further: potency means the concentration at half of the fitted maximal effect. In short, it runs like this:
as §1

Assay [9] in a line: A CellTox Green Cytotoxicity Assay to monitor cytotoxicity in HEK293 cells - 24 hour (AID 1224875). Further: nearly all actives have a fitted effect of over 45% in size. An outline of the steps: as §1
Assay [10] can be described thus: A CellTox Green Cytotoxicity Assay to monitor cytotoxicity in HepG2 cells - 16 hour (AID 1224876). Further: nearly all actives have a fitted effect of over 45% in size. In short, it runs like this: (§3)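 Continuous culture of HepG2 cells with a membrane-impermeant DNA dye; rising fluorescence marks dead cells. Compound exposure lasted up to 40 h at 37 C, with reads every 8 h from 0 h.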
A short description of assay [11]: qHTS RealTime-Glo MT Cell Viability Assay in HepG2 cells - 32 hour (AID 1224877). Further: nearly all actives have a fitted effect of over 55% in size. In short, it runs like this: (§4)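 HepG2 cells were seeded at 600 cells/well together with NanoLuc luciferase and a cell-permeant prosubstrate, preincubated 5 h at 37 C/5% CO2, then pin-dosed with compounds in DMSO. Nonlytic luminescence from viable cells was read at each time point.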

The nature of assay [12]: A CellTox Green Cytotoxicity Assay to monitor cytotoxicity in HepG2 cells - 24 hour (AID 1224878). Further: nearly all actives have a fitted effect of over 45% in size. An outline of the steps:
as §3

Assay [13] in a line: A CellTox Green Cytotoxicity Assay to monitor cytotoxicity in HepG2 cells - 40 hour (AID 1224879). Further: nearly all actives have a fitted effect of over 40% in size. Further: potency means the concentration at half of the fitted maximal effect. An outline of the steps:
as §3

Assay [14] can be described thus: qHTS RealTime-Glo MT Cell Viability Assay in HepG2 cells - 24 hour (AID 1224867). Further: nearly all actives have a fitted effect of over 50% in size. In short, it runs like this: as §4
A short description of assay [15]: qHTS RealTime-Glo MT Cell Viability Assay in HEK293 cells - 32 hour (AID 1224868). Further: nearly all actives have a fitted effect of over 50% in size. Further: potency means the concentration at half of the fitted maximal effect. An outline of the steps: (§5)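 HEK293 cells were seeded at 600 cells/well together with NanoLuc luciferase and cell-permeant prosubstrate, preincubated 5 h at 37 C/5% CO2, then given compound in DMSO by pintool. Luminescence from viable-cell prosubstrate reduction was read repeatedly over 40 h.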

The nature of assay [16]: qHTS RealTime-Glo MT Cell Viability Assay in HEK293 cells - 16 hour (AID 1224872). Further: nearly all actives have a fitted effect of over 50% in size. Further: potency means the concentration at half of the fitted maximal effect. An outline of the steps: as §5
The nature of assay [17]: qHTS RealTime-Glo MT Cell Viability Assay in HepG2 cells - 8 hour (AID 1224873). Further: nearly all actives have a fitted effect of over 55% in size. In short, it runs like this: as §2
Assay [18] is described as follows: qHTS RealTime-Glo MT Cell Viability Assay in HEK293 cells - 40 hour (AID 1224874). Further: nearly all actives have a fitted effect of over 50% in size. The following applies: RealTime-Glo luminescence; max response: stronger effect = lower value. In short, it runs like this: (§6)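 qHTS format; HEK293 cells with NanoLuc/prosubstrate reagent, 37 C/5% CO2 for 5 h pre-dosing; compounds 23 nL in DMSO; luminescence at each time point reflects viable cells.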

Assay [19] in a line: qHTS RealTime-Glo MT Cell Viability Assay in HEK293 cells - 0 hour (AID 1224880). An outline of the steps: as §6
Assay [20] in a line: qHTS assay to identify small molecule agonists of H2AX (AID 1224845; active means well fitted activation curve with a large enough effect in the signal ratio in the repeat runs, not every such curve was filed as active; the % refers to the signal ratio). In short, it runs like this:
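Phospho-H2AX Ser139 measured by HTRF (ex 320 nm; em 665 and 620 nm) after 24 hr antibody incubation. Compounds, 15 concentrations, 0.76% DMSO, were applied to CHO-K1 cells for 3hr at 37C before lysis.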

Several values for one entry are separate records, joined by “and”; a condition that tells them apart may be missing. Equal values may be shown once. Inconclusive results are not listed. The source holds several records for some structures; these can differ, active in one and inactive in another. Activity calls are given as the source filed them. Unless noted, the call rests on the fitted dose curve; in most records, active means well fitted curve in the direction sought with a large enough effect in the repeat runs; inconclusive means weak or mixed curves; inactive means no such curve, though single readings can be large; an effect the other way counts as inactive or inconclusive.
On the % scale 0 is the no-effect control and ±100 the full control effect.

With `CCOP(=S)(OCC)SCS(=O)(=O)CC`, the Potency entry in assay [1], in assay [3], in [4], in [6], in assay [7] and in assay [8] was “inactive” in each case. Moreover, the Potency result in assay [9], in assay [10], in assay [11], in assay [12] and in assay [13] was “inactive” in each case. In assay [2], the result was inactive. Besides, the activity change, positive = activation in assay [5] was -5.31% (inactive).

For `Cn1[nH]nnc1=S`, the Potency entry in assay [1], in assay [3], in assay [14], in assay [15], in assay [6] and in [7] was “inactive” throughout. Further, the Potency entry in assay [8], in assay [16], in assay [17], in assay [9], in assay [10] and in assay [11] was “inactive” each time. Also, the Potency result in assay [12], in assay [13] and in assay [19] was “inactive” in each case. For the same molecule, in [2], the outcome was inactive. For the same molecule, the max response in assay [18] was 4.93% (inactive).

Consider `CCCCCCCCCCCCCCCC[n+]1ccccc1`, for which the Potency is 57.5 µM (active) and inactive in [1]; 34.2 µM (active) [middle of 4 runs] in assay [8]; 21.6 µM (active) [middle of 4 runs] in [16]; 15.5 µM (active) [middle of 4 runs] in [13]. The Potency entry in assay [20], in [6] and in assay [19] was “inactive” each time.

As to `O=C(Nc1ccc2[nH]ccc2c1)c1cc2cc(F)ccc2n1Cc1cccc(F)c1`, the Potency was 43.6 µM (active) in [1] and 6.11 µM (active) in assay [4]. The Potency entry in assay [20], in assay [15], in assay [6], in assay [8], in [16] and in assay [9] was “inactive” throughout. In addition, the Potency entry in [10], in assay [12], in assay [13] and in assay [19] was “inactive” in each case. Further, in [5], the activity change, positive = activation is -52.2% (inactive).

For `C1CCC2CCCCC2C1` (configuration not stated), the Potency entry in [1], in assay [3], in assay [4], in assay [14], in [15] and in assay [6] was “inactive” each time. Besides, the Potency result in assay [7], in [16], in [9], in [10], in assay [11] and in assay [12] was “inactive” each time. The Potency entry in assay [13] and in assay [19] was “inactive” in each case. For the same molecule, the call in [2] was inactive. In addition, the activity change, positive = activation in assay [5] was -0.0659% (inactive). In assay [18], the max response was 15.5% (inactive).

As to `Nc1ccc(Sc2ccc(N)cc2)cc1`, the Potency result in assay [1], in assay [3], in [4], in assay [14], in assay [15] and in assay [6] was “inactive” each time. Also, the Potency result in assay [8], in assay [16], in [17], in assay [9] and in [11] was “inactive” in each case. Besides, in [2], the molecule was called inactive. Moreover, the activity change, positive = activation in [5] was 9.92% (inactive).

Consider `Fc1cccc(Cl)c1CCl`, for which the Potency result in assay [1], in assay [3], in assay [15], in assay [6], in assay [7] and in [8] was “inactive” throughout. Further, the Potency result in [16], in [17], in [9], in [10], in [11] and in assay [12] was “inactive” throughout. Further, the Potency result in assay [13] and in assay [19] was “inactive” in each case. In [2], the result was inactive. In addition, in [18], the max response was -1.59% (inactive).

As for `COP(=S)(OC)Oc1cc(Cl)c(Br)cc1Cl`, the Potency entry in [1], in assay [20], in assay [15], in [6], in assay [7] and in assay [8] was “inactive” throughout. The Potency entry in [16], in [17], in assay [9], in assay [10], in assay [11] and in assay [12] was “inactive” throughout. For the same molecule, the Potency result in assay [13] and in assay [19] was “inactive” in each case.

As for `COS(=O)(=O)c1ccc(C)cc1`, the Potency entry in assay [1], in assay [3], in assay [14], in [15], in assay [6] and in assay [7] was “inactive” throughout. Besides, the Potency entry in assay [8], in [16], in [9], in assay [10], in assay [11] and in assay [12] was “inactive” each time. The Potency result in assay [13] and in assay [19] was “inactive” in each case. The call in assay [2] was inactive. Besides, in [18], the max response is 16.1% (inactive).

On to `COC[C@H](C)N(C(=O)CCl)c1c(C)csc1C`, for which the Potency result in assay [1], in assay [3], in assay [4], in assay [14], in assay [15] and in [6] was “inactive” throughout. Besides, the Potency entry in assay [7], in assay [8], in [16], in assay [17], in assay [9] and in [10] was “inactive” each time. In addition, the Potency entry in assay [11], in assay [12], in [13] and in assay [19] was “inactive” throughout. Besides, the result in assay [2] was inactive. Also, in [5], the activity change, positive = activation was 9.24% (inactive). For the same molecule, the max response in [18] was 19.6% (inactive).

Regarding `CC(c1ccc(O)cc1)c1ccc(O)cc1`, the Potency entry in assay [1], in assay [3], in assay [4], in [14], in assay [6] and in assay [7] was “inactive” throughout. The Potency result in [8], in assay [9], in assay [10], in assay [11], in assay [12] and in assay [13] was “inactive” in each case. Besides, the Potency entry in assay [19] is “inactive”. For the same molecule, the result in assay [2] was inactive. In assay [5], the activity change, positive = activation is -56.9% (inactive) and -6.34% (inactive). In addition, the Potency was 45.9 µM (active) in assay [15]; 45.9 µM (active) and inactive in [16].

`Nc1ccc([N+](=O)[O-])cc1Cl`: the Potency result in [1], in assay [3], in assay [15], in assay [7], in [8] and in assay [16] was “inactive” throughout. Besides, the Potency result in assay [17], in assay [9], in assay [11], in assay [12], in assay [13] and in assay [19] was “inactive” in each case. Besides, the molecule was called inactive in assay [2]. The max response in assay [18] is -7.63% (inactive).

As to `CCOP(=S)(OCC)SCS(=O)(=O)C(C)(C)C`, the Potency result in assay [1], in assay [3], in assay [14], in assay [15], in assay [6] and in [7] was “inactive” in each case. The Potency result in assay [16], in assay [17], in assay [9], in assay [10], in [11] and in [12] was “inactive” throughout. Besides, the Potency entry in [13] and in assay [19] was “inactive” throughout. Also, the call in assay [2] was inactive. The max response in assay [18] is -15.1% (inactive).
